# Assay results reported in the supplement of paper PMC4466140.
# Biological target: AgAbp1
# Assay: SPOT peptide array binding signal intensity (averaged, normalized) (arbitrary units (background-subtracted, floor 0; scale differs between SH3 domains)); higher = stronger binding of the SH3 domain to the peptide
# In short: (§1)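 GST-SH3 fusions from four yeast species, purified on glutathione Sepharose, were incubated at 10 μg/ml overnight at 4°C on membranes of synthetic 15-mer peptides in which cysteines were replaced with serines. Binding signal is the normalized, background-subtracted spot intensity averaged over replicates, in domain-specific arbitrary units.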
row,Binder,SPOT peptide array binding signal intensity
1,VQQDSLPKLPFRSWG,9.5

# Biological target: AgBbc1
# Assay: as above
# In short: as §1
row,Binder,SPOT peptide array binding signal intensity
1,VQQDSLPKLPFRSWG,38.2

# Biological target: AgBem1-D1
# Assay: as above
# In short: as §1
row,Binder,SPOT peptide array binding signal intensity
1,VQQDSLPKLPFRSWG,3.5

# Biological target: AgBzz1-D1
# Assay: as above
# In short: as §1
row,Binder,SPOT peptide array binding signal intensity
1,VQQDSLPKLPFRSWG,68.5

# Biological target: AgBzz1-D2
# Assay: as above
# In short: as §1
row,Binder,SPOT peptide array binding signal intensity
1,VQQDSLPKLPFRSWG,5.5

# Biological target: AgCyk3
# Assay: as above
# In short: as §1
row,Binder,SPOT peptide array binding signal intensity
1,VQQDSLPKLPFRSWG,29

# Biological target: AgFus1
# Assay: as above
# In short: as §1
row,Binder,SPOT peptide array binding signal intensity
1,VQQDSLPKLPFRSWG,≤ 0

# Biological target: AgHof1
# Assay: as above
# In short: as §1
row,Binder,SPOT peptide array binding signal intensity
1,VQQDSLPKLPFRSWG,368

# Biological target: AgHse1
# Assay: as above
# In short: as §1
row,Binder,SPOT peptide array binding signal intensity
1,VQQDSLPKLPFRSWG,1

# Biological target: AgLsb1
# Assay: as above
# In short: as §1
row,Binder,SPOT peptide array binding signal intensity
1,VQQDSLPKLPFRSWG,295

# Biological target: AgLsb4
# Assay: as above
# In short: as §1
row,Binder,SPOT peptide array binding signal intensity
1,VQQDSLPKLPFRSWG,3220

# Biological target: AgMyo5
# Assay: as above
# In short: as §1
row,Binder,SPOT peptide array binding signal intensity
1,VQQDSLPKLPFRSWG,≤ 0

# Biological target: AgNbp2
# Assay: as above
# In short: as §1
row,Binder,SPOT peptide array binding signal intensity
1,VQQDSLPKLPFRSWG,≤ 0

# Biological target: AgRvs167
# Assay: as above
# In short: as §1
row,Binder,SPOT peptide array binding signal intensity
1,VQQDSLPKLPFRSWG,83.3

# Biological target: AgSho1
# Assay: as above
# In short: as §1
row,Binder,SPOT peptide array binding signal intensity
1,VQQDSLPKLPFRSWG,20

# Biological target: AgSla1-D1-D2
# Assay: as above
# In short: as §1
row,Binder,SPOT peptide array binding signal intensity
1,VQQDSLPKLPFRSWG,≤ 0

# Biological target: AgSla1-D3
# Assay: as above
# In short: as §1
row,Binder,SPOT peptide array binding signal intensity
1,VQQDSLPKLPFRSWG,≤ 0

# Biological target: CaAbp1-D1
# Assay: as above
# In short: as §1
row,Binder,SPOT peptide array binding signal intensity
1,VQQDSLPKLPFRSWG,16

# Biological target: CaAbp1-D2
# Assay: as above
# In short: as §1
row,Binder,SPOT peptide array binding signal intensity
1,VQQDSLPKLPFRSWG,13

# Biological target: CaBbc1
# Assay: as above
# In short: as §1
row,Binder,SPOT peptide array binding signal intensity
1,VQQDSLPKLPFRSWG,220

# Biological target: CaBem1-D1
# Assay: as above
# In short: as §1
row,Binder,SPOT peptide array binding signal intensity
1,VQQDSLPKLPFRSWG,≤ 0

# Biological target: CaBzz1-D1
# Assay: as above
# In short: as §1
row,Binder,SPOT peptide array binding signal intensity
1,VQQDSLPKLPFRSWG,53

# Biological target: CaBzz1-D2
# Assay: as above
# In short: as §1
row,Binder,SPOT peptide array binding signal intensity
1,VQQDSLPKLPFRSWG,27.5

# Biological target: CaCyk3
# Assay: as above
# In short: as §1
row,Binder,SPOT peptide array binding signal intensity
1,VQQDSLPKLPFRSWG,8

# Biological target: CaFus1
# Assay: as above
# In short: as §1
row,Binder,SPOT peptide array binding signal intensity
1,VQQDSLPKLPFRSWG,24

# Biological target: CaHof1
# Assay: as above
# In short: as §1
row,Binder,SPOT peptide array binding signal intensity
1,VQQDSLPKLPFRSWG,4

# Biological target: CaHse1
# Assay: as above
# In short: as §1
row,Binder,SPOT peptide array binding signal intensity
1,VQQDSLPKLPFRSWG,9.25

# Biological target: CaLsb1
# Assay: as above
# In short: as §1
row,Binder,SPOT peptide array binding signal intensity
1,VQQDSLPKLPFRSWG,≤ 0

# Biological target: CaLsb4
# Assay: as above
# In short: as §1
row,Binder,SPOT peptide array binding signal intensity
1,VQQDSLPKLPFRSWG,6890

# Biological target: CaMyo5
# Assay: as above
# In short: as §1
row,Binder,SPOT peptide array binding signal intensity
1,VQQDSLPKLPFRSWG,0.5

# Biological target: CaNbp2
# Assay: as above
# In short: as §1
row,Binder,SPOT peptide array binding signal intensity
1,VQQDSLPKLPFRSWG,14.5

# Biological target: CaRvs167
# Assay: as above
# In short: as §1
row,Binder,SPOT peptide array binding signal intensity
1,VQQDSLPKLPFRSWG,1260

# Biological target: CaRvs167-3
# Assay: as above
# In short: as §1
row,Binder,SPOT peptide array binding signal intensity
1,VQQDSLPKLPFRSWG,8.5

# Biological target: CaSho1
# Assay: as above
# In short: as §1
row,Binder,SPOT peptide array binding signal intensity
1,VQQDSLPKLPFRSWG,27

# Biological target: CaSla1-D1-D2
# Assay: as above
# In short: as §1
row,Binder,SPOT peptide array binding signal intensity
1,VQQDSLPKLPFRSWG,14

# Biological target: CaSla1-D3
# Assay: as above
# In short: as §1
row,Binder,SPOT peptide array binding signal intensity
1,VQQDSLPKLPFRSWG,1.5

# Biological target: ScAbp1
# Assay: as above
# In short: as §1
row,Binder,SPOT peptide array binding signal intensity
1,VQQDSLPKLPFRSWG,6.5

# Biological target: ScBbc1
# Assay: as above
# In short: as §1
row,Binder,SPOT peptide array binding signal intensity
1,VQQDSLPKLPFRSWG,3.75

# Biological target: ScBem1-D1
# Assay: as above
# In short: as §1
row,Binder,SPOT peptide array binding signal intensity
1,VQQDSLPKLPFRSWG,0.5

# Biological target: ScBzz1-D1
# Assay: as above
# In short: as §1
row,Binder,SPOT peptide array binding signal intensity
1,VQQDSLPKLPFRSWG,≤ 0

# Biological target: ScBzz1-D2
# Assay: as above
# In short: as §1
row,Binder,SPOT peptide array binding signal intensity
1,VQQDSLPKLPFRSWG,8

# Biological target: ScCyk3
# Assay: as above
# In short: as §1
row,Binder,SPOT peptide array binding signal intensity
1,VQQDSLPKLPFRSWG,2

# Biological target: ScFus1
# Assay: as above
# In short: as §1
row,Binder,SPOT peptide array binding signal intensity
1,VQQDSLPKLPFRSWG,≤ 0

# Biological target: ScHof1
# Assay: as above
# In short: as §1
row,Binder,SPOT peptide array binding signal intensity
1,VQQDSLPKLPFRSWG,178

# Biological target: ScHse1
# Assay: as above
# In short: as §1
row,Binder,SPOT peptide array binding signal intensity
1,VQQDSLPKLPFRSWG,25

# Biological target: ScLsb1
# Assay: as above
# In short: as §1
row,Binder,SPOT peptide array binding signal intensity
1,VQQDSLPKLPFRSWG,85.5

# Biological target: ScLsb2
# Assay: as above
# In short: as §1
row,Binder,SPOT peptide array binding signal intensity
1,VQQDSLPKLPFRSWG,38.5

# Biological target: ScLsb3
# Assay: as above
# In short: as §1
row,Binder,SPOT peptide array binding signal intensity
1,VQQDSLPKLPFRSWG,5130

# Biological target: ScLsb4
# Assay: as above
# In short: as §1
row,Binder,SPOT peptide array binding signal intensity
1,VQQDSLPKLPFRSWG,3050

# Biological target: ScMyo3
# Assay: as above
# In short: as §1
row,Binder,SPOT peptide array binding signal intensity
1,VQQDSLPKLPFRSWG,≤ 0

# Biological target: ScMyo5
# Assay: as above
# In short: as §1
row,Binder,SPOT peptide array binding signal intensity
1,VQQDSLPKLPFRSWG,≤ 0

# Biological target: ScNbp2
# Assay: as above
# In short: as §1
row,Binder,SPOT peptide array binding signal intensity
1,VQQDSLPKLPFRSWG,≤ 0

# Biological target: ScPex13
# Assay: as above
# In short: as §1
row,Binder,SPOT peptide array binding signal intensity
1,VQQDSLPKLPFRSWG,2500

# Biological target: ScRvs167
# Assay: as above
# In short: as §1
row,Binder,SPOT peptide array binding signal intensity
1,VQQDSLPKLPFRSWG,2720

# Biological target: ScSho1
# Assay: as above
# In short: as §1
row,Binder,SPOT peptide array binding signal intensity
1,VQQDSLPKLPFRSWG,300

# Biological target: ScSla1-D1-D2
# Assay: as above
# In short: as §1
row,Binder,SPOT peptide array binding signal intensity
1,VQQDSLPKLPFRSWG,3.5

# Biological target: ScSla1-D3
# Assay: as above
# In short: as §1
row,Binder,SPOT peptide array binding signal intensity
1,VQQDSLPKLPFRSWG,≤ 0

# Biological target: SpAbp1-D1
# Assay: as above
# In short: as §1
row,Binder,SPOT peptide array binding signal intensity
1,VQQDSLPKLPFRSWG,25

# Biological target: SpBbc1
# Assay: as above
# In short: as §1
row,Binder,SPOT peptide array binding signal intensity
1,VQQDSLPKLPFRSWG,5.25

# Biological target: SpBzz1-D1
# Assay: as above
# In short: as §1
row,Binder,SPOT peptide array binding signal intensity
1,VQQDSLPKLPFRSWG,275

# Biological target: SpBzz1-D2
# Assay: as above
# In short: as §1
row,Binder,SPOT peptide array binding signal intensity
1,VQQDSLPKLPFRSWG,1

# Biological target: SpCyk3
# Assay: as above
# In short: as §1
row,Binder,SPOT peptide array binding signal intensity
1,VQQDSLPKLPFRSWG,15.5

# Biological target: SpHof1
# Assay: as above
# In short: as §1
row,Binder,SPOT peptide array binding signal intensity
1,VQQDSLPKLPFRSWG,11.2

# Biological target: SpHof1-2
# Assay: as above
# In short: as §1
row,Binder,SPOT peptide array binding signal intensity
1,VQQDSLPKLPFRSWG,258

# Biological target: SpHof1-3
# Assay: as above
# In short: as §1
row,Binder,SPOT peptide array binding signal intensity
1,VQQDSLPKLPFRSWG,865

# Biological target: SpHse1
# Assay: as above
# In short: as §1
row,Binder,SPOT peptide array binding signal intensity
1,VQQDSLPKLPFRSWG,77.5

# Biological target: SpLsb1
# Assay: as above
# In short: as §1
row,Binder,SPOT peptide array binding signal intensity
1,VQQDSLPKLPFRSWG,3.5

# Biological target: SpLsb4
# Assay: as above
# In short: as §1
row,Binder,SPOT peptide array binding signal intensity
1,VQQDSLPKLPFRSWG,6040

# Biological target: SpMyo1
# Assay: as above
# In short: as §1
row,Binder,SPOT peptide array binding signal intensity
1,VQQDSLPKLPFRSWG,≤ 0

# Biological target: SpNbp2
# Assay: as above
# In short: as §1
row,Binder,SPOT peptide array binding signal intensity
1,VQQDSLPKLPFRSWG,1

# Biological target: SpPex13
# Assay: as above
# In short: as §1
row,Binder,SPOT peptide array binding signal intensity
1,VQQDSLPKLPFRSWG,5

# Biological target: SpRvs167
# Assay: as above
# In short: as §1
row,Binder,SPOT peptide array binding signal intensity
1,VQQDSLPKLPFRSWG,2610

# Biological target: SpSla1-D1-D2
# Assay: as above
# In short: as §1
row,Binder,SPOT peptide array binding signal intensity
1,VQQDSLPKLPFRSWG,3.5

# Biological target: SpSla1-D3
# Assay: as above
# In short: as §1
row,Binder,SPOT peptide array binding signal intensity
1,VQQDSLPKLPFRSWG,≤ 0
